Assay results taken from PubChem BioAssay AID893 (National Center for Advancing Translational Sciences (NCATS), 2007).
In all, about 75,000 compounds went through this assay and about 5,700 (7.6%) were called active. Not shown: some 7% with an inconclusive outcome. Calls follow the shape of the dose curve; as a rule, active = well fitted inhibition curve with a large enough effect; inconclusive = small, poorly fitted or top-dose-only effect; inactive = no such curve, though single readings can be large or run the other way. The sample as a whole holds a higher share of actives than the screen did.

target: 3-hydroxyacyl-CoA dehydrogenase type-2 (Homo sapiens) (UniProt Q99714); experiment: qHTS Assay for Inhibitors of HSD17B4, hydroxysteroid (17-beta) dehydrogenase 4; conditions: recombinant HSD17B10, NADH fluorescence kinetic; series mostly up to 57.1 µM;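 also: the protocol describes HADH2 (HSD17B10) and not the HSD17B4 of the title; nearly all actives have a fitted effect of over 70% in size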
How it was run: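 His-tagged E. coli-expressed HADH2 at 20 nM in 100 mM Tris-HCl pH 9.0 with 0.01 % Tween-20, preincubated 15 min with compound at room temperature. Reaction with 1 mM NAD+ and 90 uM beta-hydroxybutyryl coenzyme A; NADH fluorescence (360/450 nm) read kinetically over 4 min, last minus first point.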
% is scaled to controls: 0 for no effect and ±100 for the full control effect; potency is read from the fitted curve at half-maximal effect.

Potency, active:
CCN(CC)CCCCn1c(-c2ccccc2)nc2c(N3CCOCC3)nc(C)nc21 20 µM
CCCOc1ccc2c3c(c(=O)oc2c1OCCC)CCC3 12.6 µM
COc1ccc(CC(=O)Nc2ccc(-c3nnc(-c4ccccc4)o3)cc2)cc1 12.6 µM
COc1ccc(-c2cc3ccc(OCc4nn[nH]n4)cc3oc2=O)cc1 25.1 µM
Cc1ccc(C(=O)Nc2nnc(-c3cccs3)s2)cc1C 25.1 µM
CN1C(=O)c2ccc(NC(=O)c3c(F)c(F)c(F)c(F)c3F)cc2C1=O 12.6 µM
CC(C)(C)OC(=O)c1c(N)n(CCCN2CCCC2=O)c2nc3ccccc3nc12 25.1 µM
C=CCc1cccc2cc(C(=O)OCC)c(=O)oc12 31.6 µM
CCOc1ccc2[nH]c(=O)c(C(c3nnnn3CCOC)N3CCOCC3)cc2c1 (stereo not drawn) 10 µM
CCOC(=O)CCc1c(C)c2ccc(OCc3nn[nH]n3)c(C)c2oc1=O 31.6 µM
O=c1c(-c2ccccc2)coc2c(CN3CCOCC3)c(O)ccc12 31.6 µM
O=C(NCc1ccco1)c1cccn2c(=O)c3cc(Br)ccc3nc12 25.1 µM
C=CC(=O)c1ccc2ccccc2c1 25.1 µM
Cc1nc2cnc(N3CCNCC3)nc2n(Cc2ccc(F)cc2)c1=O 25.1 µM
CC(=O)N1CCC(C(=O)Nc2nc(-c3ccccc3)ns2)CC1 10 µM
Cc1cc(C(F)(F)F)nn1-c1nc(-c2ccco2)cc(C(F)(F)F)n1 31.6 µM
COc1ccc(S(=O)(=O)N2CCN(C(=O)c3cccs3)CC2)cc1OC 3.98 µM

Potency, inactive:
CC(c1cccnc1)N(CCN(C)C)C(=O)Nc1ccc(Cl)c(Cl)c1 (stereo not drawn)
CCCc1nnc(NC(=O)c2cc(OC)cc(OC)c2)s1
COc1ccc(-n2c(=O)c(C)nc3cnc(N4CCOCC4)nc32)cc1
O=C(COc1ccccc1F)NC1CC1
Cc1cc(C(=O)O)ccc1[N+](=O)[O-]
CCn1c(SCC(=O)NCC2CCCO2)nc2cc(S(=O)(=O)N3CCCCC3)ccc21 (stereo not drawn)
CCCCN(CC)C(=O)CN(C)S(=O)(=O)c1cccc2nsnc12
COc1ccc(C2CC(=O)c3c(O)cc(OC4OC(COC5OC(C)C(O)C(O)C5O)C(O)C(O)C4O)cc3O2)cc1O (stereo not drawn)
CC1OC(OCC2OC(Oc3c(-c4ccc(O)c(O)c4)oc4cc(O)cc(O)c4c3=O)C(O)C(O)C2O)[C@@H](O)C(O)C1O (stereo partly drawn)
O=C(Nc1ccc(Cl)cc1)c1ccsn1
Cc1ccccc1OCCC(=O)Nc1c(C)n(C)n(-c2ccccc2)c1=O
CCC(=O)c1ccc(OCC(O)CN2C(=O)NC(C)(C)C2=O)cc1 (stereo not drawn)
CC(=O)N1CCN(CCN=CC2=C(O)CC(C)(C)CC2=O)CC1
CCCCCN(C(=O)NC(=O)Nc1ccccc1C)S(C)(=O)=O
CCOC(=O)N1CCC(NC(=O)Cc2cn(C)c3ccccc23)CC1
CCCn1c(=O)c2[nH]c(C3CCCC3)nc2n(CCC)c1=O
CC(=O)c1cccc(NC(=O)c2ccncc2)c1
O=C1Nc2ccccc2C12Nc1ccccc1S2 (stereo not drawn)
COCCCNC(=O)c1c(F)c(F)c(F)c(F)c1F
O=C(CCCCn1c(=O)[nH]c2ccccc2c1=O)NCc1ccc2c(c1)OCO2
COC(=O)[C@@]1(Cc2ccccc2)[C@H]2c3cc(C(=O)N(C)C)n(CCSCCO)c3C[C@H]2CN1C(=O)c1ccccc1
COc1ccc(C2N=C(N)N=C(N)N2c2ccccc2)cc1OC (stereo not drawn)
Cc1ccc(-c2nc(CS(=O)CC(=O)NC3CCCC3)c(C)o2)cc1 (stereo not drawn)
CCN(Cc1nc2ccccc2c(=O)[nH]1)Cc1cc(=O)oc2cc(C)c(C)cc12
CCOc1ccccc1NC(=O)c1cc(S(=O)(=O)N2CCC3(CC2)OCCO3)ccc1F
O=C(NCc1ccco1)c1nc2ncccn2n1
COc1ccc(S(=O)(=O)N(CCCN2CCCC2=O)Cc2cc3c(C)ccc(C)c3[nH]c2=O)cc1
Cc1occc1C(=O)Nc1cccc(Cn2cccn2)c1
COC(=O)c1ccccc1NC(=O)c1ccccc1NS(C)(=O)=O
CCn1c(=N)n(CC(=O)c2cccc(OC)c2)c2ccccc21
O=C(Cn1nnc(-c2ccccc2)n1)NCc1ccc2c(c1)OCO2
O=C(C1CCN(S(=O)(=O)Cc2ccccc2)CC1)N1CCCc2ccccc21
C=CC(=O)OCCOCCOCCOCCOC(=O)C=C
CCCCn1c(SCC(=O)N2CCC(C(=O)OCC)CC2)nc2cc(S(N)(=O)=O)ccc21
CC(=O)Nc1nc(C)c(Cc2ccccc2)c(=O)[nH]1
Cc1cc(C)n(-c2nc(SCC(=O)N3CCCC3)c3c4c(sc3n2)CCCC4)n1
Cc1ccc(S(=O)(=O)N(C)CC(=O)N2CCc3ccccc32)cc1
COc1cc(Cl)cc(C2NC(=O)NC(C)=C2C(=O)NCc2ccccc2)c1O (stereo not drawn)
CCCOc1ccc(C2c3c(oc4cc(C)c(C)cc4c3=O)C(=O)N2CCCN2CCOCC2)cc1 (stereo not drawn)
COC(=O)c1ccc(C23CC4(C2)[C@H](CN(Cc2cccnc2)[C@@H]4c2ccccc2)C3c2ccc(Cl)nc2)cc1 (stereo partly drawn)
CCOC(=O)N1CCC(Nc2c(NCCN3CCN(c4cccc(Cl)c4)CC3)c(=O)c2=O)CC1
FC(F)(F)c1ccc(CN2C[C@@H]3C(c4ccccc4)C4(c5ccccc5)CC3(C4)[C@H]2c2ccccc2)cc1 (stereo partly drawn)
Cc1ccc(-c2nn(CC(C)(C)C)c3ncnc(N)c23)cc1
COc1ccc(-n2c(SC)nc(O)cc2=O)cc1
COc1cccc(-c2cc(NCCc3c[nH]c4ccc(OC)cc34)ncn2)c1
O=C(CN1CCN(C(=O)c2ccco2)CC1)Nc1ccc(Cl)c(C(F)(F)F)c1
COc1ccc(C(=O)Nc2nncs2)c(OC)c1
CCCN(C/C=C\I)[C@@H]1CCc2cccc(O)c2C1

Activity change, negative = inhibition, inactive:
Oc1c(CN2CCOCC2)ccc(CN2CCOCC2)c1O -11.5% [at 11.4 µM]
CN1CCc2nc(-c3ccccc3)c(-c3ccccc3)cc2C1 2.91% [at 11.4 µM]
C[C@@H]1/C=C\CC(=O)OC[C@H]2O[C@@H](C=C[C@@H]2O)[C@H](C)/C=C\CC(=O)OC[C@H]2O[C@H]1C=C[C@@H]2O -0.26% [at 11.4 µM]
